Hits are enriched below; roughly 7.5% of the tested compounds scored in any of these assays.
ELG1 genotoxic – inducers of genotoxicity in HEK293T ELG1-luciferase cells; Potency, µM (titrated, usually from 46 µM), for inactives: at the top dose activity change, positive = activation, usual class: activators; 1.3% of 330,000 active; HEK293T ELG1-luciferase reporter, luminescence, 16 h; further: % of control where 0% means no effect; nearly all actives have a fitted effect of over 60% in size
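Quantitative HTS format in 1536-well plates. HEK293T ELG1-luciferase reporter cells receive test compound and are incubated 16 hr at 37 °C, 5% CO2; ONE-Glo added, 30 min room temperature, then luminescence read.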
NPC1 promoter act – NPC1 promoter activation; Huh7 NPC1 promoter luciferase reporter, 24 h; 2.4% of 320,000 active; Potency, µM (titrated, usually from 9.22 µM), inactives show at the highest dose activation, most hits filed as activators; AID 485313; further: % of control where 0% means no effect; nearly all actives have a fitted effect of over 60% in size
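Huh7 cells stably carrying NPC1 promoter–luciferase, plated in Opti-MEM with 10% FBS for 2 h, were exposed to compound in DMSO for 24 h at 37 °C; luciferase reagent was added for 10 min and luminescence read.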
Rab9 promoter act – Rab9 promoter activation; Huh7 Rab9 promoter-luciferase reporter, luminescence, 24 h; Potency, µM (series often up to 9.22 µM), for the others: top-dose activation, negative = inhibition, most hits filed as activators; 2.8% of 320,000 active; AID 485297; further: % of control where 0% means no effect; nearly all actives have a fitted effect of over 60% in size
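Luminescence from Amplite-detected luciferase (10 minutes, ambient) reports Rab9 promoter activation. Before that, stable Rab9-luciferase Huh7 cells (1500/well, reduced-serum OP-MEM I plus 10% FBS) were exposed to compound for 24 hours at 37C.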
SMN2 splice up – SMN2 splice variant enhancement; HEK293 SMN2-luciferase splicing reporter, luminescence, 30-36 h; Potency, µM (highest dose often 46.1 µM), for the others: at the top dose activity change, positive = activation, hits mostly activators; 2.8% of 210,000 active; AID 1458; further: % of control where 0% means no effect; nearly all actives have a fitted effect of over 55% in size
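HEK293 cells carry an SMN2 minigene-luciferase reporter in which exon 7 inclusion puts luciferase in frame. Cells were seeded at 2000 cells/well, attached for 10-12 hours, then exposed to compounds for 30-36 hours at 37C before ONE-Glo luminescence.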
FLuc modulator – counter-screen for miR-21 project: firefly luciferase inhibitors or activators. P08659. purified FLuc, Km substrates, luminescence inhibition. Potency, µM (series often up to 57.5 µM), for the others: at the highest dose activity change, negative = inhibition, most hits filed as inhibitors. 6.9% of 360,000 active. AID 588342;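 further: plate controls were vehicle for no effect and reference inhibitor for full effect; nearly all actives have a fitted effect of over 55% in size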
Target sequence (P08659 whole entry, looked up): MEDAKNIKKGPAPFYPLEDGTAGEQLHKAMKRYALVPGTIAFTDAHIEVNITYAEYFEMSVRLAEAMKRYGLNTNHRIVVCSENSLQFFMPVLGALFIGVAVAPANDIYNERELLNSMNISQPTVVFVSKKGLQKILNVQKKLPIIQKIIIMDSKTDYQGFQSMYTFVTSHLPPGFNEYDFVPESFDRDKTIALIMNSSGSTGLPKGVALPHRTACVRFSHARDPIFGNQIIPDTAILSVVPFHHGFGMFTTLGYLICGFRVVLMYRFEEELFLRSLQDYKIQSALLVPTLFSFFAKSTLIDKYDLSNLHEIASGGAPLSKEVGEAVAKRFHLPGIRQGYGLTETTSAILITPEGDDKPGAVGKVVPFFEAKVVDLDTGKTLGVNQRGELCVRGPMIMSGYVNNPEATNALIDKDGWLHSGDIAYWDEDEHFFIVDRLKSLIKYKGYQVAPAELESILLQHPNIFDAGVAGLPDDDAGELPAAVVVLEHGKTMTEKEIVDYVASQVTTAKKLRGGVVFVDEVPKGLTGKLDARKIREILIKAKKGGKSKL
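Purified P. pyralis luciferase (10nM final) with 10uM D-luciferin and 10uM ATP (Km levels) in 50mM Tris acetate pH 7.5, 10mM Mg acetate, 0.01% Tween-20, 0.05% BSA; qHTS 6-point titration, ~60 µM downward; luminescence read.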
Starred values were filed as active, the others as inactive; ? = inconclusive; . = not tested or not shown; [ ] = another dose, or the depositor's remark. The call rests on the fitted dose curve; in most records, active means well fitted curve in the direction sought with a large enough effect; inconclusive means small, poorly fitted or top-dose-only effect, or another doubt; inactive means no such curve, though single readings can be large; an effect the other way counts as inactive or inconclusive. Potency means the concentration at half of the fitted maximal effect.

SMILES | ELG1 genotoxic | NPC1 promoter act | Rab9 promoter act | SMN2 splice up | FLuc modulator
Cc1nonc1NCn1nnc2ccccc21 | 0% | 3% | -28% | -1% | 2%
C=CCNC(=O)c1ccc(-c2nc(-c3ccccc3)cs2)cc1 | 14% | ? | 0.89µM* | 5.6µM* | ?
O=C(Nc1ccccc1F)c1ccc2ncsc2c1 | 18% | 2.2µM* | 4µM* | . | ?
O=C(O)c1ccc(Nc2nc(-c3cccnc3)cs2)cc1O | 3% | 4% | 4% | . | 12µM*
O=C(NCCCN1CCOCC1)c1cc(C(=O)C2CC2)c[nH]1 | 3% | -5% | 2% | 1% | 2%
COC(=O)CSc1nnc(SCc2ccc(Cl)cc2)s1 | 2% | 0% | -4% | -9% | 17µM*
COCCN(CC(=O)Nc1cc(Cl)ccc1-n1cncn1)Cc1nc2ccccc2c(=O)[nH]1 | -2% | -2% | -2% | . | -3%
COc1ccc(OCc2cc(C(=O)NC3CCOC(C)(C)C3)no2)c2ccccc12 (stereo not given) | ? | 2.8µM* | 3.5µM* | . | 8.5µM*
COc1ccc(-c2noc(N3CCCC(C(=O)Nc4ccc(C(C)=O)cc4)C3)n2)cc1 (stereo not given) | 3% | 23% | 27% | . | 11µM*
CCCc1ccc(-c2ccc(F)c(N)c2)nc1 | ? | 0.5µM* | 0.4µM* | 0.71µM* | 0.3µM*
COc1cccc(NC(=O)c2ccc3c(c2)OCCO3)c1 | 2.1µM* | 1.8µM* | 0.71µM* | . | 0.67µM*
O=C(O)c1ccc(-c2ccc(/C=c3/sc4nc5ccccc5n4c3=O)o2)cc1Cl | 0% | 5% | 12% | . | 19µM*
Cc1cc(C)nc(N/N=C/c2ccc(N3CCOCC3)cc2)n1 | -10% | -7% | -18% | 20% | 1%
C=CC1CO1 (stereo not given) | . | . | . | 2% | .
Cc1cccc(N(CC(=O)NCCSc2ccc(Cl)cc2)S(=O)(=O)c2ccccc2)c1C | . | . | . | -6% | 2%
Cc1nonc1CN(C)C(=O)c1cc(COc2ccc(F)cc2Cl)on1 | 9% | 27% | 19% | . | ?
O=C(NCCCN1CCCC1=O)C(=O)Nc1cccc(F)c1 | ? | ? | 3.2µM* | . | 17µM*
COC(=O)c1cc(N=Nc2c(C)[nH]c3ccccc23)cc(C(=O)OC)c1 | 2% | 0% | -9% | . | -1%
CN1CCN(Cn2cc(/C=C/C(=O)c3ccccc3)c3ccccc32)CC1 | ? | ? | 2.8µM* | 27% | 2.4µM*
COC(=O)Cc1cc(=O)n(-c2ccccc2)[nH]1 | -3% | -1% | 2% | 25% | 2%
Cc1ccc(C(C(=O)NCC2CCCO2)N(C(=O)c2snc(C(N)=O)c2N)c2ccc(F)cc2)o1 (stereo not given) | -13% | 1% | -1% | . | -1%
COc1ccc(OC)c(-c2nc(C(N)=O)c3[nH]c(=O)n(-c4ccc(F)cc4)c3n2)c1 | 5% | 5% | 0% | 14% | -1%
CC1CC2C3CCC4=CC(=O)C=CC4(C)C3(F)C(O)CC2(C)C1(O)C(=O)CO (stereo not given) | 4% | -1% | 1% | . | 3%
O=C(CSc1nc2c([nH]c3ccccc32)c(=O)n1-c1ccccc1F)NCC1CCCO1 (stereo not given) | 1% | -3% | 4% | . | 3%
CCSc1nc(N)nc(-c2cccs2)c1C#N | 21µM* | 26% | 23% | ? | ?
SMILES | ELG1 genotoxic | NPC1 promoter act | Rab9 promoter act | SMN2 splice up | FLuc modulator
O=C(Nc1cc2c(cc1Cl)OCCO2)c1ccco1 | 25% | ? | ? | 13µM* | 19µM*
N#Cc1c(NCCN)nc(NCc2ccccc2)c2c1CCN(Cc1ccccc1)C2 | -24% | 10% | -2% | . | -4%
COc1cccc(NC(=O)c2oc3ccccc3c2NC(=O)c2ccc(OC(C)C)cc2)c1 | . | . | . | 10% | 2.7µM*
Oc1ccccc1-c1cc(-c2ccccc2Cl)[nH]n1 | . | . | . | 3.5µM* | 0.67µM*
CC(C)N(Cc1nnc(-c2ccc(Cl)cc2)o1)C(=O)c1cc2ccccc2o1 | -1% | -1% | -1% | . | ?
c1ccc(-c2nc(-c3ccncc3)no2)cc1 | . | . | . | ? | 12µM*
O=C(CSc1ncn(-c2ccccc2)n1)Nc1ccc2c(c1)OCCO2 | 6% | 1% | -2% | 19% | ?
Clc1ccc(-c2csc(N/N=C/c3ccco3)n2)cc1 | 3% | ? | ? | . | 13µM*
COc1ccc(C(=O)Nc2nnc(S(=O)(=O)N3CCCCCC3)s2)cc1OC | 4% | 0% | -8% | . | ?
Cc1cc(-c2nnc3n2N=C(c2ccc(-c4ccccc4)cc2)CS3)n[nH]1 | 0% | -1% | -7% | . | 17µM*
O=C(N/N=C/c1ccc[nH]1)c1cc(-c2ccc(Cl)cc2)nc2ccccc12 | -12% | -11% | -4% | -33% | 12µM*
Clc1ccccc1-c1nnc(-c2cccnc2)o1 | 23µM* | 4µM* | ? | . | 15µM*
CNC(=S)N/N=C/c1c(C)nn(-c2ccc(F)cc2)c1Cl | 15% | -3% | -4% | 11% | -3%
Cc1ccc(C(=O)Nc2ccc3ccccc3n2)cc1 | ? | 3.2µM* | 0.63µM* | . | 1.7µM*
COc1ccccc1NS(=O)(=O)c1cc(NC(=O)COc2ccccc2)ccc1N1CCOCC1 | -2% | . | . | . | .
Cc1ccc(C2CCN(C(=O)Nc3ccc(F)cc3)C2)cc1 (stereo not given) | ? | ? | ? | . | 24µM*
O=c1oc2ccccc2cc1-c1cn2cc(Cc3cc(Cl)ccc3Cl)sc2n1 | . | . | . | -2% | 0%
COc1ccc(C(=O)Nc2cc(C(C)C)c(O)c(S(=O)(=O)c3ccc(Cl)cc3)c2C)cc1 | . | . | . | 11µM* | ?
C/C(=N/OC(=O)c1c(-c2c(Cl)cccc2Cl)noc1C)c1cnccn1 | -3% | -3% | 2% | . | -2%
CC(NC(=O)c1ccc(NC(=O)CC2SC(N3CCCC3)=NC2=O)cc1)c1ccc(F)cc1 (stereo not given) | -3% | -1% | -2% | . | -1%
CN(C)S(=O)(=O)N1CCC(Oc2ccc(C(=O)NCc3cnn(C)c3)cc2)CC1 | -9% | -5% | -18% | . | 0%
COc1ccc(NC(=S)Nc2ccc(N(C)C(C)=O)cc2)cc1 | 0% | 1% | 5% | -5% | -3%
O=C(CSc1nnc(NC(=O)c2ccccc2F)s1)Nc1ccccc1F | ? | ? | 3.5µM* | 27% | 2.7µM*
Cc1ccc(NC(=O)C(C)[n+]2ccccc2)cc1[N+](=O)[O-] (stereo not given) | 1% | -1% | -4% | 28µM* | 3%
O=S(=O)(O)c1ccc(N=NNc2ccc(Br)cc2)cc1 | 1% | 8% | -2% | . | 9.5µM*
O=C1CCCCN1CC(=O)N1CCCC(N2CCN(c3ccccc3F)CC2)C1 (stereo not given) | 1% | 1% | -3% | . | 1%
O=C(N=Nc1c(O)n(Cc2ccccc2)c2ccccc12)c1ccc(O)cc1 | ? | ? | ? | ? | 0.95µM*

Screens from PubChem.
